The results in this text go back to the supplement of paper PMC12067926.

Unmarked numbers belong to inactive results.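 Rule for the calls: active = growth AUC significantly below the DMSO wells by Dunnett test; inactive = the rest.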

Assay in all cases: relative growth (AUC of 72 h growth curve relative to DMSO control, dAUC) (ratio); higher = more growth (less inhibition), active = hit call of the paper
Common to all, as to conditions: 20 µM

Experiment [1] deals with Aeromonas 1 (Aeromonas sp. AE235). In a few lines:
(§1)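 For relative growth (dAUC), the spline-integrated area under the growth curve was divided by the mean of the DMSO controls. Results were averaged over three biological replicates. Each replicate used a 1:100 dilution, into 96-well plates holding each chemical at 20 µM (1% DMSO), of isolates from Icelandic stream sediments and Silwood Park soil or whole sediment communities that had been grown to carrying capacity in Luria–Bertani medium. Plates were shaken briefly before each hourly A600 reading over 72 h.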

Experiment [2] deals with Aeromonas 2 (Aeromonas sobria). In a few lines: as §1
The test system of experiment [3] is Aeromonas 3 (Aeromonas popoffii). The method in brief:
as §1

Experiment [4] relates to Argrobacterium 1 (Agrobacterium sp.). In a few lines: as §1
Experiment [5] relates to Arthrobacter 1 (Arthrobacter humicola). In a few lines:
as §1

In experiment [6] the test system is Arthrobacter 2 (Arthrobacter humicola). In a few lines:
as §1

The test system of experiment [7] is Arthrobacter 3 (Arthrobacter sp.). The method in brief:
as §1

The test system of another experiment is Community 4. In a few lines: as §1
The subject of the next experiment is Community 6. The method in brief:
as §1

Turning to `O=C1C=C(N(Cc2ccc(Cl)nc2)CC(F)F)CO1`, the relative growth in experiment [1] is 0.953; in experiment [2], 0.967; in [3], 0.978; in [4] it was 0.974; in experiment [5], 1.05; in [6], 1.08. For the same molecule, the relative growth in experiment [7] is 1.01; with Community 4 it was 1.01; in the experiment on Community 6, 0.923.

Take `CCCN(CCC)C(=O)SCc1ccccc1`: the relative growth in [1] is 1.03; in experiment [2], 1.02; in [3], 1; in experiment [4], 1.04; in [5], 1.05; in experiment [6], 0.932. In addition, the relative growth in [7] is 1.02; with Community 4 it was 0.997; in the experiment on Community 6, 0.996.

Take `N#C/N=C1\SCCN1Cc1ccc(Cl)nc1`: the relative growth was 0.998 in experiment [1]; 1 in experiment [2]; 1 in [3]; 0.984 in experiment [4]; 1.1 in experiment [5]; 1.11 in experiment [6]. For the same molecule, the relative growth in [7] was 1.06; in the experiment on Community 4 it was 1.04; in the experiment on Community 6 it was 1.05.

`COP(N)(=O)SC` (stereo not drawn): the relative growth in [1] is 0.996; in experiment [2] it was 1; in experiment [3] it was 0.972; in experiment [4], 1.14; in experiment [5], 0.92; in [6], 0.0085 (active). Besides, the relative growth in experiment [7] was 0.137 (active); in the experiment on Community 4 it was 0.808; in the experiment on Community 6, 0.626 (active).

Regarding `CCc1cccc(C)c1N(C(=O)CCl)[C@@H](C)COC`, the relative growth in experiment [1] is 1.01; in experiment [2], 0.962; in experiment [3] it was 0.992; in experiment [4], 1; in experiment [5], 1.08; in experiment [6] it was 0.89. The relative growth is 1.02 in experiment [7], 1.01 in the experiment with Community 4 and 0.968 in the experiment on Community 6.

As to `O=C(O)CNCP(=O)(O)O`, the relative growth was 0.998 in experiment [1]; 1 in experiment [2]; 1.03 in [3]; 1.01 in [4]; 0.952 in [5]; 1.04 in [6]. Further, the results for the relative growth (in experiment [7]; in the experiment with Community 4; in the experiment with Community 6) were 1.04, 1.03 and 1.07, respectively.

For the molecule `CCCCC(C#N)(Cn1cncn1)c1ccc(Cl)cc1` (stereo not drawn), the relative growth in experiment [1] is 0.946; in [2] it was 0.901; in experiment [3], 0.979; in experiment [4], 1.07; in experiment [5] it was 0.975; in [6], 0.849. The relative growth in experiment [7] was 0.841; with Community 4, 0.921; in the experiment with Community 6, 0.931.
